# PubChem BioAssay AID1159580 (chemical genetic matrix, 2015)
# Where “and” joins values, the source holds several entries; their conditions need not be identical. Equal values may be shown once. The campaign covered roughly 5,500 compounds. About 2,000 (36%) were called active. Not shown: some 18% with an inconclusive outcome. This is one part of the list. Values without a mark were called inactive. Rule as the data show it: active = normalized growth mostly below about 0.91 (no sharp cut-off); inconclusive = no clear call, values can overlap the other calls; inactive = mostly above about 0.92.
# Test: chemical genetic growth profiling, strain panel (AID 1159580);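 also: tested at 20 µM; growth read once vehicle control cultures reached saturation at 30 °C; 1 = growth at the plate median or of vehicle wells; lower values mean less growth of the strain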
# Conditions: S. cerevisiae deletion strains, growth OD
smiles,measurement,setting,value
C[C@@H]1CC[C@@]2(OC1)OC1C(O)C3C4CC[C@H]5C[C@H](O[C@@H]6O[C@H](CO)[C@H](O[C@@H]7O[C@H](CO)[C@@H](O)[C@H](O[C@@H]8OC[C@@H](O)[C@H](O)[C@H]8O)[C@H]7O[C@@H]7O[C@H](CO)[C@H](O)[C@H](O[C@@H]8O[C@H](CO)[C@@H](O)[C@H](O)[C@H]8O)[C@H]7O)[C@H](O)[C@H]6O)[C@H](O)C[C@]5(C)C4CC[C@]3(C)C1[C@@H]2C (stereo partly specified),normalized growth,"locus YAL013W, strain DEP1, hits give low values",0.0526 (active)
same,normalized growth,"locus YAL021C, strain ccr4, hits give low values",0.988
same,normalized growth,"locus YAL026C, strain drs2, hits give low values",1.01
same,normalized growth,"locus YAL030W, strain snc1, hits give low values",1.02
same,normalized growth,"locus YBL061C, strain skt5, hits give low values",1.01
same,normalized growth,"locus YBR009C, strain hhf1, hits give low values",0.942
same,normalized growth,"locus YBR021W, strain FUR4, hits give low values",0.0876 (active)
same,normalized growth,"locus YBR023C, strain chs3, hits give low values",1.01
same,normalized growth,"locus YBR171W, strain sec66, hits give low values",0.986
same,normalized growth,"locus YBR229C, strain ROT2, hits give low values",0.0499 (active)
same,normalized growth,"locus YBR231C, strain swc5, hits give low values",0.99
same,normalized growth,"locus YBR279W, strain paf1, hits give low values",1.02
same,normalized growth,"locus YCL011C, strain gbp2, hits give low values",0.986
same,normalized growth,"locus YCL016C, strain dcc1, hits give low values",0.995
same,normalized growth,"locus YCL029C, strain bik1, hits give low values",0.0554 (active)
same,normalized growth,"locus YCL061C, strain MRC1, hits give low values",0.999
same,normalized growth,"locus YCL069W, strain vba3, hits give low values",1.02
same,normalized growth,"locus YCR088W, strain abp1, hits give low values",1.01
same,normalized growth,"locus YDL005C, strain med2, hits give low values",1.06
same,normalized growth,"locus YDL035C, strain GPR1, hits give low values",0.0509 (active)
same,normalized growth,"locus YDL040C, strain nat1, hits give low values",1.02
same,normalized growth,"locus YDL074C, strain BRE1, hits give low values",0.0891 (active)
same,normalized growth,"locus YDL101C, strain DUN1, hits give low values",0.0606 (active)
same,normalized growth,"locus YDL185W, strain tfp1, hits give low values",0.0577 (active)
same,normalized growth,"locus YDL192W, strain arf1, hits give low values",0.0632 (active)
same,normalized growth,"locus YDR001C, strain nth1, hits give low values",1.02
same,normalized growth,"locus YDR069C, strain doa4, hits give low values",1.03
same,normalized growth,"locus YDR101C, strain arx1, hits give low values",0.0567 (active)
same,normalized growth,"locus YDR137W, strain rgp1, hits give low values",0.509 (active)
same,normalized growth,"locus YDR150W, strain NUM1, hits give low values",0.0485 (active)
same,normalized growth,"locus YDR159W, strain sac3, hits give low values",0.84 (active)
same,normalized growth,"locus YDR162C, strain NBP2, hits give low values",0.0515 (active)
same,normalized growth,"locus YDR195W, strain ref2",0.61 (active)
same,normalized growth,"locus YDR297W, strain sur2, hits give low values",1.02
same,normalized growth,"locus YDR318W, strain mcm21, hits give low values",0.0561 (active)
same,normalized growth,"locus YDR334W, strain swr1, hits give low values",1.02
same,normalized growth,"locus YDR335W, strain msn5, hits give low values",0.907 (active)
same,normalized growth,"locus YDR388W, hits give low values",0.0552 (active)
same,normalized growth,"locus YDR392W, strain spt3, hits give low values",0.919
same,normalized growth,"locus YDR502C, strain sam2, hits give low values",0.0624 (active)
same,normalized growth,"locus YEL003W, strain gim4, hits give low values",1
same,normalized growth,"locus YEL037C, strain rad23, hits give low values",1.02
same,normalized growth,"locus YEL061C, strain CIN8 (second series), hits give low values",0.999
same,normalized growth,"locus YER015W, strain faa2, hits give low values",1.02
same,normalized growth,"locus YER016W, strain bim1, hits give low values",0.977
same,normalized growth,"locus YER110C, hits give low values",0.0702 (active)
same,normalized growth,"locus YER111C, strain swi4, hits give low values",0.642 (active)
same,normalized growth,"locus YER155C, strain BEM2 (second series), hits give low values",1.01
same,normalized growth,"locus YER155C, strain BEM2, hits give low values",0.0639 (active)
same,normalized growth,"locus YER167W, strain BCK2, hits give low values",0.0533 (active)
same,normalized growth,"locus YFR010W, strain ubp6, hits give low values",1.01
same,normalized growth,"locus YGL078C, strain dbp3, hits give low values",0.0574 (active)
same,normalized growth,"locus YGL086W, strain mad1, hits give low values",0.0591 (active)
same,normalized growth,"locus YGL167C, strain pmr1, hits give low values",0.749 (active)
same,normalized growth,"locus YGL173C, strain kem1, hits give low values",1
same,normalized growth,"locus YGL227W, strain vid30, hits give low values",1.03
same,normalized growth,"locus YGL240W, strain doc1, hits give low values",0.846 (active)
same,normalized growth,"locus YGL248W, strain PDE1, hits give low values",0.0484 (active)
same,normalized growth,"locus YGL253W, strain hxk2, hits give low values",1.02
same,normalized growth,"locus YGR078C, strain PAC10, hits give low values",0.0519 (active)
same,normalized growth,"locus YGR135W, strain pre9, hits give low values",0.0583 (active)
same,normalized growth,"locus YGR252W, strain gcn5, hits give low values",0.173 (active)
same,normalized growth,"locus YHR013C, strain ard1, hits give low values",1.03
same,normalized growth,"locus YHR027C, strain rpn1, hits give low values",1.02
same,normalized growth,"locus YHR030C, strain SLT2, hits give low values",0.0897 (active)
same,normalized growth,"locus YHR079C, strain IRE1 (second series), hits give low values",0.0526 (active)
same,normalized growth,"locus YHR079C, strain IRE1, hits give low values",0.12 (active)
same,normalized growth,"locus YHR094C, strain hxt1, hits give low values",0.0539 (active)
same,normalized growth,"locus YHR129C, strain ARP1, hits give low values",0.0547 (active)
same,normalized growth,"locus YHR142W, strain chs7, hits give low values",0.876
same,normalized growth,"locus YHR200W, strain rpn10, hits give low values",0.0577 (active)
same,normalized growth,"locus YIL066C, strain RNR3, hits give low values",0.0505 (active)
same,normalized growth,"locus YIL073C, strain SPO22, hits give low values",0.119 (active)
same,normalized growth,"locus YIL125W, strain kgd1, hits give low values",0.0532 (active)
same,normalized growth,"locus YIR030C, strain dcg1, hits give low values",0.054 (active)
same,normalized growth,"locus YJL092W, strain hpr5, hits give low values",1.01
same,normalized growth,"locus YJL095W, strain BCK1 (second series), hits give low values",1.01
same,normalized growth,"locus YJL095W, strain BCK1, hits give low values",0.059 (active) and 0.105 (active)
same,normalized growth,"locus YJL115W, strain asf1, hits give low values",1.03
same,normalized growth,"locus YJL129C, strain trk1, hits give low values",0.944
same,normalized growth,"locus YJL134W, strain LCB3, hits give low values",0.0488 (active)
same,normalized growth,"locus YJL154C, strain vps35, hits give low values",1.01
same,normalized growth,"locus YJL164C, strain tpk1, hits give low values",0.933
same,normalized growth,"locus YJL166W, strain qcr8, hits give low values",0.969
same,normalized growth,"locus YJL168C, strain set2, hits give low values",0.0534 (active)
same,normalized growth,"locus YJL187C, strain SWE1 (second series), hits give low values",0.0518 (active)
